“And” between values parts separate entries of the source, which are not always exact repeats. Equal entries are not always repeated. The source made the active and inactive calls. Unless noted, the call rests on the fitted dose curve; in most records, active means well fitted curve in the direction sought with a large enough effect in the repeat runs; inconclusive means weak or mixed curves; inactive means flat fitted curve, though single readings scatter.

The nature of test [1]: qHTS assay to test for compound auto fluorescence at 535 nm (green) in HEK293 cells (AID 720680). In general terms: Quantitative high-throughput screening tests each substance at several concentrations.
Test [2] is described as follows: qHTS assay to test for compound auto fluorescence at 460 nm (blue) in HEK293 cell free culture (AID 720681). Further: potency means the concentration at half of the fitted maximal effect. An outline of the steps: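 Compounds were added to cell-free DMEM with 10% FBS and fluorescence read directly. The blue channel used 405 nm excitation and 460 nm emission, with triamterene as the reference fluorophore.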
Test [3] can be described thus: qHTS assay to test for compound auto fluorescence at 535 nm (green) in HEK293 cell free culture (AID 720682). Put shortly: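 Fluorescein serves as the green reference fluorophore; each compound's intrinsic emission at 535 nm (excitation 485 nm) is reported as an equivalent amount of that dye, measured in serum-containing DMEM without cells.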
A short description of test [4]: qHTS assay to test for compound auto fluorescence at 590 nm (red) in HEK293 cell free culture (AID 720683). An outline of the steps:
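Cell-free wells of DMEM with 10% FBS received compound, and intrinsic fluorescence was read at excitation/emission 540/590 nm. Values expressed as equivalence to Rose Bengal sodium.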

A short description of test [5]: qHTS assay to test for compound auto fluorescence at 590 nm (red) in HepG2 cell free culture (AID 720684). Put shortly: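 Auto fluorescence equivalency versus Rose Bengal sodium, red channel Ex/Em 540/590 nm; compounds in cell-free MEM/10% FBS; DMSO vehicle control.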
Test [6] can be described thus: qHTS assay to test for compound auto fluorescence at 460 nm (blue) in HepG2 cell free culture (AID 720685). Further: potency means the concentration at half of the fitted maximal effect. An outline of the steps:
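Cell-free plates of MEM plus 10% FBS received 23 nL compound or DMSO vehicle; blue-channel (405/460 nm) intensity scored against triamterene as reference fluorophore.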

A short description of test [7]: qHTS assay to test for compound auto fluorescence at 535 nm (green) in HepG2 cell free culture (AID 720686).
Test [8] in a line: qHTS assay to test for compound auto fluorescence at 460 nm (blue) in HepG2 cells (AID 720687). Further: potency means the concentration at half of the fitted maximal effect. Put shortly:
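HepG2 cells in MEM with 10% FBS, attached overnight at 37 C, were exposed to compound or DMSO for 1 hr at 37 C, 5% CO2. Blue fluorescence was read at 405/460 nm, with triamterene as reference fluorophore.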

In test [9] the target is Glucocorticoid receptor (Homo sapiens) (UniProt P04150). As to the kind of experiment: qHTS assay to identify small molecule agonists of the glucocorticoid receptor (GR) signaling pathway (AID 720691; active means well fitted activation curve with a large enough effect in the signal ratio in the repeat runs, not every such curve was filed as active; inconclusive means weak or mixed curves, or effect the other way; inactive means no such curve, though single readings can be large or run the other way; the % refers to the signal ratio; further: potency means the concentration at half of the fitted maximal effect). Put shortly: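 HeLa GR-bla reporter line; cells pre-incubated 4 h, compound in DMSO 18 h at 37 C; LiveBLAzer B/G FRET substrate 2 h RT; fluorescence intensity read-out.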
Chain of Glucocorticoid receptor (Homo sapiens) (P04150 whole entry, looked up): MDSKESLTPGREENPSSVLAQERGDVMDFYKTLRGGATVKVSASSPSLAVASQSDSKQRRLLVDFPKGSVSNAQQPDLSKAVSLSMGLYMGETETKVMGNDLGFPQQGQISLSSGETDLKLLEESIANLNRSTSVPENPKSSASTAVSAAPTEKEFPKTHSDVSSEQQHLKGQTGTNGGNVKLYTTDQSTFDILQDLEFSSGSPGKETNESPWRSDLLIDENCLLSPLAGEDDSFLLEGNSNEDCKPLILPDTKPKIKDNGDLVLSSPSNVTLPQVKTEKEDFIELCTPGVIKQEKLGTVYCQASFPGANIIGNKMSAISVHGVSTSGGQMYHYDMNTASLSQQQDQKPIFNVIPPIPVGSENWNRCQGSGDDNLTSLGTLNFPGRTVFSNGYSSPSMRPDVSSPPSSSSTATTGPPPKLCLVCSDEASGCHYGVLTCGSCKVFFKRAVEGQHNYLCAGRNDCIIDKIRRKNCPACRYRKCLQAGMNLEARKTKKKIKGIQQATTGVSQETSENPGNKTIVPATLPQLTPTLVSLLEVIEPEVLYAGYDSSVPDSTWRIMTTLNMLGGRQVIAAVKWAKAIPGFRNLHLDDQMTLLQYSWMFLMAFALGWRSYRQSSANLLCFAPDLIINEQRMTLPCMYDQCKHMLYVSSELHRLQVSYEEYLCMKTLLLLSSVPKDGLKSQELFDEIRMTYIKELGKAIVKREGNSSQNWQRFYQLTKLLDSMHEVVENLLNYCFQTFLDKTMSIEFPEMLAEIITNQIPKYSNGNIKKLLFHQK

For test [10] the target is unchanged. In words: qHTS assay to identify small molecule antagonists of the glucocorticoid receptor (GR) signaling pathway (AID 720692; active means well fitted inhibition curve with a large enough effect in the signal ratio in the repeat runs, not every such curve was filed as active; inconclusive means weak or mixed curves, or effect the other way; inactive means no such curve, though single readings can be large or run the other way; the % refers to the signal ratio; further: potency means the concentration at half of the fitted maximal effect). Put shortly:
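Read-out: beta-lactamase FRET substrate fluorescence, 2 h at room temperature, in HeLa cells stably carrying a GRE-driven bla reporter. Compounds were co-incubated with 5 nM dexamethasone agonist (final) for 18 h at 37 C.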
Tags describe the fitted curve by direction and shape or compound fluorescence and quenching.

Regarding `COc1ccc(C(=O)c2ccccc2O)c(O)c1`, the Potency entry in test [1], in [2], in test [3], in [4], in test [5] and in test [6] was “inactive” each time. Moreover, the Potency entry in test [7], in [8], in [9] and in test [10] was “inactive” throughout.
As to `Oc1ccc(C(c2ccc(O)cc2)C(Cl)(Cl)Cl)cc1`, the Potency entry in test [1], in [2], in test [3], in test [4], in [5] and in [6] was “inactive” in each case. Besides, the Potency result in test [7] and in test [8] was “inactive” each time. The Potency in test [10] is 21.9 µM (active).
As to `ClC/C=C/CCl`, the Potency result in test [1], in test [2], in [3], in test [4], in test [5] and in test [6] was “inactive” each time. In addition, in test [8], the Potency result was “inactive”.
With `Nc1cc(Cl)c(N)c(Cl)c1`, the Potency entry in test [1], in [2], in test [3], in test [4], in [5] and in test [6] was “inactive” each time. Further, the Potency entry in test [8], in test [9] and in [10] was “inactive” in each case.
Take `CC(=O)O[C@]1(C(C)=O)CC[C@H]2[C@@H]3C=C(C)C4=CC(=O)CC[C@]4(C)[C@H]3CC[C@@]21C`: the Potency result in [1], in [2], in [3], in [4], in test [5] and in [6] was “inactive” each time. In addition, in test [8], the Potency entry is “inactive”. Moreover, the Potency in test [9] was 51.2 nM (active) and 61.6 nM (active); in test [10] it was 91 nM (active) and 77.6 nM (active).
In the case of `CC(C)=CCO`, the Potency entry in test [1], in [2], in test [3], in test [4], in test [5] and in test [6] was “inactive” each time. For the same compound, the Potency result in [8] was “inactive”.
As for `Cc1cccc(Nc2ccccc2C(=O)O)c1C`, the Potency entry in test [1], in test [2], in test [3], in [4], in [5] and in [6] was “inactive” in each case. Besides, the Potency result in test [8], in test [9] and in [10] was “inactive” throughout.
Consider `C=CC(C)(O)CCC=C(C)C` (stereo not given), for which the Potency entry in [1], in test [2], in [3], in test [4], in [5] and in test [6] was “inactive” each time. Moreover, the Potency entry in test [8], in [9] and in test [10] was “inactive” each time.
Consider `C=CCNCC=C`, for which the Potency result in test [1], in test [2], in test [3], in [4], in test [5] and in [6] was “inactive” in each case. Besides, the Potency result in [8], in test [9] and in test [10] was “inactive” each time.
In the case of `CN(C)C`, the Potency result in [1], in [2], in test [3], in [4], in test [5] and in test [6] was “inactive” throughout. Besides, the Potency entry in test [8] is “inactive”.
Turning to `CN(Cc1cnc2nc(N)nc(N)c2n1)c1ccc(C(=O)N[C@@H](CCC(=O)O)C(=O)O)cc1`, the Potency entry in test [1], in test [3], in test [4] and in test [5] was “inactive” in each case. The results for the Potency in [2], in test [6] and in [8] were 39.8 µM (active), 35.5 µM [fluorescent] (active) and 35.5 µM [fluorescent] (active), respectively.
On to `c1ccc2cc3ccccc3cc2c1`, for which the Potency entry in [1], in [2], in test [3], in test [4], in test [5] and in test [6] was “inactive” throughout. Also, the Potency entry in [8], in test [9] and in [10] was “inactive” in each case.
For `O=C(CCCN1CCC(O)(c2ccc(Cl)cc2)CC1)c1ccc(F)cc1`, the Potency result in test [1], in test [2], in test [3], in test [4], in test [5] and in test [6] was “inactive” throughout. Further, the Potency result in test [8] and in test [9] was “inactive” each time.
On to `C=C[C@H]1CN2CC[C@H]1C[C@H]2[C@H](O)c1ccnc2ccc(OC)cc12`, for which the Potency entry in [1], in test [2], in test [3], in [4], in test [5] and in test [6] was “inactive” throughout. Besides, in [8], the Potency entry is “inactive”.
Regarding `C=C1C[C@H]2[C@@H]3C=C(C)C4=CC(=O)CC[C@]4(C)[C@H]3CC[C@]2(C)[C@@]1(OC(C)=O)C(C)=O`, the Potency result in [1], in [2], in test [3], in test [4], in test [5] and in test [6] was “inactive” each time. Also, the Potency entry in test [8] and in test [10] was “inactive” each time. Also, the Potency in [9] was 120 nM [inconclusive] (active) and 14.1 nM (active).
Turning to `[O-]/[N+](=N\O)c1ccccc1`, the Potency entry in test [1], in test [2], in [3], in test [4], in [5] and in [6] was “inactive” throughout. For the same compound, the Potency result in test [8] is “inactive”.
For the compound `O=[Se](O)O`, the Potency entry in [1], in test [2], in [3], in [4], in [5] and in test [6] was “inactive” throughout. The Potency result in test [8] is “inactive”.
Consider `CC1(C)C(C=C(Cl)Cl)C1C(=O)OCc1cccc(Oc2ccccc2)c1` (stereo not given), for which the Potency entry in test [1], in test [2], in test [3], in test [4], in [5] and in test [6] was “inactive” in each case. Further, the Potency result in test [8], in [9] and in test [10] was “inactive” throughout.
For `CN(C)CCCN1c2ccccc2Sc2ccc(Cl)cc21`, the Potency result in [1], in [2], in test [3], in test [4], in [5] and in [6] was “inactive” in each case. For the same compound, in test [8], the Potency result was “inactive”.
With `CC1(C)NC(=O)N(c2ccc([N+](=O)[O-])c(C(F)(F)F)c2)C1=O`, the Potency entry in [1], in [2], in [3], in test [4], in test [5] and in test [6] was “inactive” throughout. Also, in [8], the Potency result was “inactive”.
For `Clc1ccc(Sc2cc(Cl)c(Cl)cc2Cl)cc1`, the Potency result in test [1], in [2], in test [3], in test [4], in [5] and in [6] was “inactive” in each case. In addition, the Potency result in test [8], in [9] and in test [10] was “inactive” in each case.
As for `O=Cc1ccccc1C=O`, the Potency entry in test [1], in test [2], in test [3], in [4], in [5] and in [6] was “inactive” throughout. Moreover, the Potency result in test [8] was “inactive”. In [10], the Potency is 6.16 µM (active).
Turning to `Cc1ccc(S(=O)(=O)NCl)cc1`, the Potency result in [1], in test [2], in test [3], in test [4], in test [5] and in test [6] was “inactive” in each case. The Potency result in test [8], in [9] and in [10] was “inactive” in each case.
Regarding `Cc1ccc2c(c1)C(=O)OC2=O`, the Potency result in test [1], in test [2], in test [3], in test [4], in [5] and in test [6] was “inactive” each time. Moreover, the Potency result in [8], in [9] and in test [10] was “inactive” throughout.
Consider `O=C(O)CCCCCCCCCCCC(=O)O`, for which the Potency entry in test [1], in test [2], in test [3], in test [4], in test [5] and in [6] was “inactive” throughout. Also, in test [8], the Potency result was “inactive”.
Regarding `C/C=C/C(=O)N(CC)c1ccccc1C`, the Potency result in [1], in test [2], in [3], in [4], in test [5] and in test [6] was “inactive” in each case. Moreover, the Potency entry in test [8], in [9] and in test [10] was “inactive” each time.
Consider `C=C[C@H]1CN2CC[C@H]1C[C@@H]2[C@@H](O)c1ccnc2ccc(OC)cc12`, for which the Potency result in [1], in test [2], in [3], in test [4], in [5] and in test [6] was “inactive” in each case. Moreover, the Potency entry in [8] was “inactive”.
Regarding `O=C(O)c1cc(=O)[nH]c(=O)[nH]1`, the Potency entry in test [1], in [2], in test [3], in test [4], in test [5] and in test [6] was “inactive” in each case. Besides, the Potency entry in test [8], in test [9] and in test [10] was “inactive” each time.
On to `Nc1ccc2c(O)cc(S(=O)(=O)O)cc2c1`, for which the Potency entry in test [1], in test [2], in test [3], in test [4], in test [5] and in test [9] was “inactive” throughout.

The values are drawn from PubChem BioAssay (Tox21).
